Calls of active or inactive are those of the source. The calls were made as follows: active = hit-call score of the fitted dose curve at least 0.9, where 1 is the maximum; inactive = score below 0.9.
Experiment: ATG_ISRE_CIS: Attagene CIS-FACTORIAL HepG2 Assay for human Interferon Regulatory Factor 1 (IRF1) binding to an Interferon-Stimulated Response Element (ISRE) (AID 2282948)
Settings: HepG2 ISRE cis-reporter (Attagene), mRNA transcription readout; actives raise or lower the signal
Description: ATG_CIS is a cell-based, multiplexed-readout assay that uses HepG2, a human liver cell line, with measurements taken at 24 hours after chemical dosing in a 24-well plate.ATG_ISRE_CIS is one of 52 assay component(s) measured or calculated from the ATG_CIS assay. It is designed to make measurements of mRNA induction, a form of inducible reporter, as detected with fluorescence intensity signals by Reverse transcription polymerase chain reaction (RT-PCR) and Capillary electrophoresis technology.Data from the assay component ATG_ISRE_CIS was analyzed into 1 assay endpoint. This assay endpoint, ATG_ISRE_CIS, was analyzed with bidirectional fitting relative to DMSO as the negative control and baseline of activity. Using a type of inducible reporter, measures of mRNA for gain or loss-of-signal activity can be used to understand the reporter gene at the transcription factor-level as they relate to the gene IRF1. Furthermore, this assay endpoint can be referred to as a primary readout, because this assay has produced multiple assay endpoints where this one serves a reporter gene function. To generalize the intended target to other relatable targets, this assay endpoint is annotated to the dna binding intended target family, where the subfamily is interferon regulatory factors.
Human liver HepG2 cells are transiently transfected with multiple reporter transcription units (MRTUs) in 6-well plates using FuGene 6 reagent (Roche; 3 ml FuGene/1 mg DNA). The MRTU constructs are regulated by a cis-regulating element (promoter). […] A major difference between the CIS and TRANS system is that in CIS activities of endogenous TFs are measured, whereas the TRANS assay evaluates changes in activities of exogenous, chimeric NR-Gal4 proteins. […] At the end of 24 hour incubation, total RNA was isolated using TriZol reagent (Invitrogen). The isolated RNA is then reverse-transcribed using oligo(dT) primer and Mo-MLV reverse transcriptase (Invitrogen) with DNAse I (Ambion) treatment for 30 min. The one-tenth of the produced cDNA was amplified by PCR using Taq DNA polymerase (Invitrogen) and two reporter sequence-specific primers. The PCR products were fluorescently labeled by primer extension with 6-arboxyfluorescein (6-FAM) 5'-labeled reporter sequence-specific primer (2 min at 95 C, 20 s at 68 C and 10 min at 72 C) and these products were digested with 5U of HpaI (New England Biolabs) for 2h at 37 C. The fragments were purified using Qiaquick PCR columns (Qiagen), analyzed on an ABI 3130xL genetic analyzer (Applied Biosystems) with peak positions identified by using a set of X-rhodamine (ROX)-labeled MapMarker1000 molecular weight standards (BioVentures). The raw capillary electrophoresis data was processed using Attagraph software (Attagene).

| SMILES | outcome | AC50 |
| --- | --- | --- |
| CCCCCCOc1cc(C)c(O)c(C)c1C | inactive | – |
| CCCCCCCC/C=C\CCCCCCCC(=O)OCCO | inactive | – |
| COC(=O)c1ccccc1OC | inactive | – |
| CCOC(=O)CC | inactive | – |
| O=S(=O)(O)c1ccccc1C=Cc1ccc(-c2ccc(C=Cc3ccccc3S(=O)(=O)O)cc2)cc1 | inactive | – |
| CCC(C)(C)C1CCCCC1OC(C)=O (stereo not given) | inactive | – |
| c1ccc(CNCc2ccccc2)cc1 | inactive | – |
| CN(C)c1ccc(C(=N)c2ccc(N(C)C)cc2)cc1 | – | 23 µM (active) |
| CCN(CC)c1ccc(C(=O)c2ccccc2C(=O)O)c(O)c1 | inactive | – |
| CCCOCCOCCOCCO | inactive | – |
| CCCCCCCCO[C@@H]1O[C@H](CO)[C@@H](O)[C@H](O)[C@H]1O | inactive | – |
| O=C1c2cccc(O)c2C(=O)c2c(O)cc(CO)cc21 | inactive | – |
| CC(C)(c1cc(Br)c(OCCO)c(Br)c1)c1cc(Br)c(OCCO)c(Br)c1 | – | 7 µM (active) |
| CCOC(=O)CC(C(C)=O)C(C)=O | inactive | – |
| C=C(C)C(=O)OCCO | inactive | – |
| c1cc(C(c2ccc(OCC3CO3)cc2)C(c2ccc(OCC3CO3)cc2)c2ccc(OCC3CO3)cc2)ccc1OCC1CO1 (stereo not given) | – | 63.3 µM (active) |
| CNC(=S)N(C)C | inactive | – |
| CCCCC(CC)COC(=O)c1ccccc1O (stereo not given) | inactive | – |
| CCCCCCCCc1ccc(Nc2ccc(CCCCCCCC)cc2)cc1 | inactive | – |
| CCCCOCCOC(=O)COc1nc(Cl)c(Cl)cc1Cl | inactive | – |

| SMILES | outcome | AC50 |
| --- | --- | --- |
| COc1c2ccoc2cc2oc(=O)ccc12 | inactive | – |
| C/C=C\C/C=C/CCCCCCCCOC(C)=O | – | 155 µM (active) |
| CC1=Nc2ccc3ccccc3c2C1(C)C | inactive | – |
| [Cl][Nd]([Cl])[Cl] | inactive | – |
| COc1ccc(-c2coc3cc(O)ccc3c2=O)cc1 | inactive | – |
| Cc1ccc(N)c([N+](=O)[O-])c1 | inactive | – |
| COc1ccc(NC(C)=O)cc1N | inactive | – |
| CC1(C)O[C@@H]2C[C@H]3[C@@H]4C[C@H](F)C5=CC(=O)C=C[C@]5(C)[C@@]4(F)[C@@H](O)C[C@]3(C)[C@]2(C(=O)CO)O1 | inactive | – |
| CCOc1ccc(N)c([N+](=O)[O-])c1 | inactive | – |
| O=C(C=Cc1ccccc1)OCc1ccccc1 | inactive | – |
| CC(C)CCCCCOC(=O)CCS | inactive | – |
| Cc1cc(O)c(Cl)c(C)c1Cl | inactive | – |
| CCCCCCCCCCCCCCCC[n+]1ccccc1 | – | 9.02 µM (active) |
| Cc1oncc1C(=O)Nc1ccc(C(F)(F)F)cc1 | inactive | – |
| O=S(=O)(Oc1ccc(Cl)cc1Cl)c1ccccc1 | inactive | – |
| O=C1CC2CC1C1CCCC21 (stereo not given) | inactive | – |
| C=C[Si](OC(C)=O)(OC(C)=O)OC(C)=O | inactive | – |
| CC=CC(=O)N(CC)c1ccccc1C | inactive | – |
| CCCCCCCCCCc1ccccc1 | inactive | – |
| O=C(O)CC(C(=O)O)C(CC(=O)O)C(=O)O (stereo not given) | inactive | – |
